Assay results published in PubChem BioAssay AID1493 (National Center for Advancing Translational Sciences (NCATS), 2009).
Values joined by “and” are separate entries in the source; they are usually repeats but may differ in a detail not shown here. Equal entries are not always repeated. Records with an inconclusive call do not appear. Active and inactive are the calls of the source.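 The calls were made as follows: active = compound pushes the radio-tagged natural neuropeptide S off its receptor in a binding test; inconclusive = any compound that did not displace the tagged ligand; inactive = never assigned.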

What follows are molecules tested against Neuropeptide S receptor (Homo sapiens) (UniProt Q6W5P4) (assay: Confirmation Concentration-Response Assay for Antagonists of the Neuropeptide S Receptor: Radioligand Displacement). Conditions: CHO-hNPSR cells, [125I]Y10-NPS displacement, 1.5 h.
Source text: NIH Chemical Genomics Center [NCGC] NIH Molecular Libraries Probe Production centers Network [MLPCN] MLPCN Grant: X01-DA026210-01 Assay Submitter (PI): Heilig, Markus Alexander NCGC Assay Overview: Neuropeptide S receptor (NPSR), previously known as GPR154, is a recently de-orphanized G protein coupled receptor. Its endogenous ligand is the 20 amino acids peptide Neuropeptide S (NPS). […] NPS and its receptor are found in various tissues. Specifically they are highly expressed in brain areas that have been implicated in modulation of arousal, stress and anxiety. Central administration of NPS in mice produces an unusual profile of activity by inducing wakefulness and arousal, while at the same time suppressing anxiety. Therefore, NPSR may represent a novel drug target for the treatment of sleep and anxiety disorders. As one method of confirming the specific activity of compounds active in the primary screen (AID 1461), we developed an assay to measure the displacement of radio-labeled native ligand, NPS, from its receptor in vitro.
The assay was carried out as described (Xu et al. (2004) Neuron, 43: 487-497) with minor modification. Y10-NPS labeled with 125I was bought from NEN Perkin Elmer (Boston, MA). CHO cells stably expressing human NPSR were seeded into 24-well plates and cultured until reaching 90-95% confluency. Cells were washed with 1ml PBS once and then incubated with radioligand with or without compounds or in DMEM medium containing 0.1% bovine serum albumin at 20C for 1.5 hr. Increasing concentrations of compounds or unlabeled human NPS were used to compete with 0.15 nM [125I] Y10-NPS. Nonspecific binding was determined in the presence of 1 uM unlabeled human NPS. Cells were washed twice with cold PBS and lysed with 1 N NaOH. Bound radioactivity was counted in a liquid scintillation counter.

Chain of Neuropeptide S receptor (Homo sapiens) (Q6W5P4 whole entry, looked up): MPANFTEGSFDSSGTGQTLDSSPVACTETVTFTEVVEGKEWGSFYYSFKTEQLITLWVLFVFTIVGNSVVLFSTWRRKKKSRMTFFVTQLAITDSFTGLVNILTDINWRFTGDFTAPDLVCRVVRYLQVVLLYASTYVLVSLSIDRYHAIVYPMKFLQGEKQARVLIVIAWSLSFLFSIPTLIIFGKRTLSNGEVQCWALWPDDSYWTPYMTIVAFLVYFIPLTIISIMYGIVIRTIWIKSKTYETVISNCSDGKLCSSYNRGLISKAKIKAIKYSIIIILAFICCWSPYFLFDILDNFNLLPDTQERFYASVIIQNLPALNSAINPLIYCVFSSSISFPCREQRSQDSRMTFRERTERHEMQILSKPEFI

Potency, active:
N#CC1=C(NC=NCc2ccccc2)Oc2ccc3ccccc3c2C1c1ccccc1 (stereo not drawn) 321 nM
COc1cccc(C2c3c(ncn(-c4ccccc4)c3=N)Oc3ccc4ccccc4c32)c1 (stereo not drawn) 266 nM
COc1ccc(C2c3c(ncn(CCN4CCOCC4)c3=N)Oc3ccc4ccccc4c32)cc1OC (stereo not drawn) 256 nM and 190 nM
CCOC(=O)CC(=O)Nc1ncnc2c1C(c1ccccc1)c1c(ccc3ccccc13)O2 (stereo not drawn) 616 nM
COc1cccc(C2c3c(ncn(CCN4CCOCC4)c3=N)Oc3ccc4ccccc4c32)c1 (stereo not drawn) 439 nM
N=c1c2c(ccn1-c1ccccc1)Oc1ccc3ccccc3c1C2c1ccccc1 (stereo not drawn) 367 nM
CCOC(=O)C1CCCN(c2ncnc3c2oc2ccccc23)C1 (stereo not drawn) 26400 nM
O=C1OC(c2ccccc2)(c2ccccc2)N2CCN(C(=O)NCc3ccc(F)cc3)CC12 (stereo not drawn) 5.62 nM
